The results in this text go back to PubChem BioAssay AID2806 (Sanford-Burnham Center for Chemical Genomics, 2010).

Structures are written as SMILES. The whole screen tested about 330,000 compounds, of which about 660 (0.2%) were called active. The sample as a whole holds a higher share of actives than the screen did. Unmarked numbers belong to inactive results.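 How the source made its calls: active means inhibition of at least 40% at 10 µM in the primary screen; inactive means the rest.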

For this assay, the system named is intestinal alkaline phosphatase [Mus musculus]. The assay is described as follows: inhibitors of mouse IAP, primary screen, biochemical, luminescence, uHTS (AID 2806).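 Further: plate controls were DMSO with enzyme for no effect and no enzyme wells for full effect.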 To be noted: purified mouse IAP, CDP-Star luminescence, 30 min; at 10 µM; hits give high values.
Turning to `COc1ccc(OC)c(Nc2nc(-c3ccc(O)c(O)c3)cs2)c1`, the inhibition was 68.7% (active).
Then `CC(=O)Nc1ccc(NS(=O)(=O)c2ccc3c(c2)NC(=O)CC(=O)N3)cc1`, with 1.9%; and `O=C(Nc1nnc(SCc2ccccc2Cl)s1)c1cccc([N+](=O)[O-])c1`, with 22.8%.
Then `C[C@H](NC(=O)[C@@H]1Cc2ccccc2CN1C(=O)OC(C)(C)C)C(=O)NC1CCCC1`, with -2.7%; and `Cn1c(SCC(=O)Nc2ccc(N3CCOCC3)cc2)nnc1C(F)(F)F`, with -6.7%.
Then `CC1(C)S[C@@H]2[C@H](N=CN3CCCCCC3)C(=O)N2[C@H]1C(=O)O`, with -8.2%; and `COc1ccccc1-n1c(-c2cc(-c3ccco3)[nH]n2)n[nH]c1=S`, with 57.8% (active); and `COc1cc(/C=N\NC(=O)C2C(=O)NCC2c2ccccc2)cc(OC)c1O` (stereo not drawn), with 11.4%.
For the molecule `CCNC(=O)N1CCN(S(=O)(=O)c2ccc3c(c2)OCCCO3)CC1`, the inhibition was -17.6%.
Then `Cc1ccc(CNC(=O)C2CCCN2S(=O)(=O)c2ccc3c(c2)C(C)(C)C(=O)N3C)cc1` (stereo not drawn), with -1%; and `COc1cc(C2CC(=O)Oc3cc(OC)c(OC)c(OC)c32)cc(OC)c1OC` (stereo not drawn), with -2.2%; and `Cc1ccccc1CN1CCC(C(=O)Nc2ccc(Oc3cccnc3)cc2)CC1`, with -39.6%.
For `Cc1ccc(OCc2nnc(NC(=O)OCC(C)C)s2)cc1`, the inhibition was 0.4%.
On to `COCc1cc(C)nc(Nc2cc(C)ccc2C)c1C#N`, for which the inhibition is -3.2%.
Then `Cc1ccc(S(=O)(=O)NCC(=O)NNC(=O)c2ccc(Br)cc2)cc1C`, with 28.4%; and `O=C(NCCOc1cccnc1)c1ccc(OC2CCN(Cc3ccccn3)CC2)cc1`, with 4.2%.
As to `C=CC1C(OC2OC(CO)C(O)C(O)C2O)OC=C(C(=O)OC)C1CC1CC(=O)CC(CC(=O)CCc2ccc(O)cc2)O1` (stereo not drawn), the inhibition is 6.5%.
Regarding `O=C(COc1cccc2ccccc12)Nc1cc(S(=O)(=O)N2CCOCC2)ccc1N1CCOCC1`, the inhibition was 4%.
Then `Brc1cnc2ccccc2c1N1CCCCC1`, with -0.5%; and `CCOc1ccc(NS(=O)(=O)c2cc(C)c(C)cc2C)cc1`, with -7.7%; and `O=C(COC(=O)c1cnccn1)Nc1ccc(Cl)cc1C(F)(F)F`, with 4.7%.
Then `FC(F)(F)c1nnc2c3ccccc3c(Cl)nn12`, with -3.6%.
Then `CNC(=O)NCCN1CCCC1=O`, with -13.9%.
For the molecule `CCOC(=O)/C(N=Nc1cc(C(=O)O)cc(C(=O)O)c1)=C(\O)CCl`, the inhibition was -0.2%.
Turning to `O=C(COC(=O)Cn1[nH]c(=O)c2ccccc2c1=O)Nc1c(Cl)cccc1C(F)(F)F`, the inhibition is 4.1%.
On to `CS(=O)(=O)N(CC(=O)NC1CCCC1)Cc1ccc(F)cc1`, for which the inhibition is 3.3%.
Then `O=C(Nc1nnc(CCOCCOCCc2nnc(NC(=O)c3ccco3)s2)s1)c1ccco1`, with 0.5%; and `O=C(CCCN1C(=O)/C(=C/c2ccco2)SC1=S)Nc1ccccc1`, with 47.8% (active).
Then `Fc1ccc(Nc2nnns2)cc1`, with 7.1%; and `COc1cc(/C=N/NC(=O)CCc2n[nH]c(=O)[nH]c2=O)ccc1O`, with -0.9%; and `O=C(CCCN=C1NS(=O)(=O)c2ccccc21)OCC(=O)c1ccc(F)c(F)c1`, with -12.2%.
Then `COc1cccc2[nH]c(C(=O)NCCc3ccccc3)cc12`, with -19.5%; and `Cc1ccc(C(=O)N/N=C/c2sc(=O)n(Cc3cccc(C(=O)O)c3)c2Cl)cc1`, with 11.7%; and `NC(=O)C1CCCN(CC(=O)N2CCN(c3ccccc3)CC2)C1` (stereo not drawn), with 15%.
Take `Nc1c(C(=O)c2cccs2)sc2nsc(SCCN3CCCCC3)c12`: the inhibition was 16.4%.
Then `Cc1nc(CC(=O)NNS(=O)(=O)c2ccc(F)c(Cl)c2)cs1`, with 1.6%; and `COc1ccc(NC(=O)C2CCC(CNc3c(N4CCCCC4)c(=O)c3=O)CC2)c(OC)c1` (stereo not drawn), with -14.9%.
Then `CN(C(=O)C1CCN(c2ncnc3c2nc2n3CCCCC2)CC1)C1CCCCC1`, with -5%; and `CN(CC(=O)NNC(=O)CNC(=O)c1ccccc1Cl)S(=O)(=O)c1ccc(Cl)cc1`, with -5.3%.
Then `COC(C[C@@H]1O[C@@H]1C(=O)[C@@H](C)OCc1ccccc1)OC`, with 2.7%; and `Cc1c(CC(=O)NCC(=O)NCC(=O)O)c(=O)oc2cc3oc4c(c3cc12)CCCC4`, with 3.6%.
With `Cc1cc(-c2ccc(S(=O)(=O)N3CCc4ccccc4C3)s2)on1`, the inhibition was 4.5%.
As for `CC(C)Oc1ccc(CN2CCC(n3nccc3NC(=O)c3cccnc3)CC2)cc1`, the inhibition is -5.5%.
Turning to `CCOc1ccc2nc(Cl)c(C3CC(c4ccccc4)=NN3C(=O)c3cccs3)cc2c1` (stereo not drawn), the inhibition was 13.7%.
Then `COc1ccccc1C1C(C(N)=O)=C(C)Nc2nc(CCCO)nn21` (stereo not drawn), with -1.6%; and `Nc1ccc(-n2nncc2-c2ccco2)cc1`, with -3.6%; and `O=C1N[C@@H](Cc2ccccc2)C(=O)N2[C@H]1C[C@]1(Br)c3ccccc3N(S(=O)(=O)c3ccccc3)[C@H]21`, with 5.7%.
Regarding `CCCCN(C)CCNC(=O)C1CCCN(S(=O)(=O)c2cccc3nsnc23)C1` (stereo not drawn), the inhibition is 4.9%.
`COc1ccc(OC)c(-n2c(-c3ccn[nH]3)n[nH]c2=S)c1`: the inhibition was -6.5%.
Then `COc1cccc(CCNC(=O)c2cccc(NC(=O)C3=C(C)OCCS3)c2)c1`, with -9.8%; and `CSCCC1NC2(C(=O)Nc3ccc(Cl)cc32)[C@@H]2C(=O)N(C3CCCC3)C(=O)[C@H]12` (stereo partly drawn), with 3.1%.
Then `COc1cc(CN2CCNC(=O)C2CC(=O)NCCc2ncccc2C)cc(OC)c1` (stereo not drawn), with 5.5%; and `CC(=O)c1c(C)n([O-])c2ccccc2[n+]1=O`, with 0.9%; and `Cc1nc2sccn2c(=O)c1S(=O)(=O)NCCc1ccccc1`, with -1.1%.
Then `O=c1[nH]c(=S)[nH]c2[nH]c(=S)[nH]c12`, with 73.3% (active).
For `Cc1ccc(-c2nn(-c3ccccc3)cc2/C=C2\SC(=S)N(CCCCCC(=O)O)C2=O)o1`, the inhibition is 14.7%.
Then `CCC(C)(C(=O)NC1CCCCC1)N(C)C(=O)c1ccc2c(c1)OCO2` (stereo not drawn), with 2.8%; and `CCCCn1c(N)c(N(CCOC)C(=O)c2oc3ccc(OC)cc3c2C)c(=O)[nH]c1=O`, with -5.8%.
Then `CCCC(=O)Nc1ccc(C(=O)N/N=C/c2ccc[nH]2)cc1`, with 40.9% (active); and `COc1ccc(/C=C2/SC(=O)N(CCCCCC(=O)Nc3ccccc3C(=O)O)C2=S)cc1`, with 12.6%.
Then `Cc1ccc(S(=O)(=O)N2CCN(CC(=O)N/N=C/c3cc([N+](=O)[O-])ccc3Cl)CC2)cc1`, with 14.9%; and `CCn1c(C)c(C)c2cc(C(=O)N3CCN(c4cccc(C)c4C)CC3)ccc21`, with 1.5%; and `O=C(COc1ccccc1[N+](=O)[O-])N/N=C/c1ccc[nH]1`, with 9.7%.
With `O=C(N1CCCCC1)N1CCN(C(=O)N2CCCCC2)CC1`, the inhibition is -1.7%.
Then `Brc1cnc(N2CCCC2)nc1N1CCCCC1`, with 1.2%; and `CCCC(=O)Nc1ccc(C(=O)NCCCn2ccnc2)cc1`, with -4.6%; and `COc1cccc(/C=N\NC(=O)C2=NNC(=O)C2C)c1O` (stereo not drawn), with 61.4% (active).
Then `O=C(O)C1OC(C(=O)O)C2C1C(F)(F)C2(F)F` (stereo not drawn), with -3.4%; and `COc1ccc(N2CCN(S(=O)(=O)c3cc4c5c(c3)C(C)C(=O)N5CCC4)CC2)cc1` (stereo not drawn), with -7.1%.
Then `Nc1ccccc1Sc1cc(Cl)nnc1Cl`, with 2.3%; and `Cc1cc(C)c(C)c(S(=O)(=O)N[C@@H](C)C(=O)OC(C)C(=O)NC(N)=O)c1C` (stereo partly drawn), with -4.2%.
For the molecule `NS(=O)(=O)c1ccc(-c2ccc(/C=C3\SC(=O)NC3=O)o2)cc1`, the inhibition was 55.1% (active).
As for `CCCCC(=O)Nc1ccc2c(c1)C(=O)NC2=O`, the inhibition was 7%.
Then `COc1ccc(OC)c(NC(=O)Cn2c(=O)oc3ccccc32)c1`, with -4.3%; and `Cc1[nH]c2ccccc2c1-c1ccc(Cl)nn1`, with 4.1%; and `CCc1ccc(CN(C)Cc2nc(Cc3ccccc3)no2)nc1`, with -1.4%.
Then `CC(=O)Nc1c2c(nn1-c1cccc(C)c1)CSC2`, with 9.8%; and `CCOc1ccc(NC(=O)COC(=O)C2CCC(=O)N2)c([N+](=O)[O-])c1` (stereo not drawn), with 1%.
Then `COC(=O)c1cc(NC(=O)c2nn(C)c(=O)c3ccccc23)cc(C(=O)OC)c1`, with -11.6%; and `S=c1[nH]nc2c3c4c(sc3ncn12)CCCC4`, with 12.3%.
Turning to `CC(C)NC(=S)Nc1cccc2cnccc12`, the inhibition was 9.6%.
Then `COc1ccc(CNC(=O)C2CCCC2)cc1`, with 4.3%; and `COC(=O)c1ccc(CNC(=O)C2CCC(=O)N(Cc3cccc(F)c3)C2)cc1` (stereo not drawn), with 2.3%; and `Cc1nn(C)c(C(=O)NNC(=S)NC2CCCCC2)c1Cl`, with 16.2%.
Then `O=[N+]([O-])c1ccc(N2CCNCC2)cc1NCc1cccnc1`, with 3%.
Regarding `COc1ccc(OCCCC(=O)OC(C)C(=O)Nc2ccccc2[N+](=O)[O-])cc1` (stereo not drawn), the inhibition was 1.5%.
Then `CCc1ccc(Nc2ncc3c(n2)CC(c2ccco2)CC3=O)cc1` (stereo not drawn), with 41.4% (active); and `Cc1cccc(-c2nc(CS(=O)CC(=O)NC(C)CCc3ccccc3)c(C)o2)c1` (stereo not drawn), with -5%.
Consider `CC1=C(C)C(=O)OC(C(C)C2CCC3C4CC=C5CC(OC6OC(COC7OC(CO)C(O)C(O)C7O)C(O)C(O)C6O)CC(O)C5(C)C4CCC23C)C1` (stereo not drawn), for which the inhibition is 9.3%.
Then `CC(=O)N1CC[n+]2c(-c3ccc([N+](=O)[O-])cc3)csc21`, with 7.9%.
Then `Cc1cccc(NC(=O)c2cc(S(=O)(=O)N3CCC4(CC3)OCCO4)ccc2F)c1`, with 2.1%; and `COc1ccc(OC)c(-c2csc(NC(=O)C3=NNC(=O)CC3)n2)c1`, with 11.3%.
Then `NC(=O)c1ccc(Nc2ccc3c(c2)CCC3)c([N+](=O)[O-])c1`, with 11.2%.

In general, inhibition refers to the relative decrease from the control value, in per cent.
